These results are taken from PubChem BioAssay (EPA / NIEHS).

Structures are written as SMILES. Calls of active or inactive are those of the source. The calls were made as follows: active = hit-call score of the fitted dose curve at least 0.9, where 1 is the maximum; inactive = score below 0.9.

What all share (details): mRNA level, 48 h; actives raise or lower the signal
Read-out in assay [1]: flavin-containing dimethylaniline monooxygenases 3 (FMO3), FMO3 (gene 2328)
The assay can be described thus: LTEA_HepaRG_FMO3: Life Technologies and Expression Analysis (LTEA) Assay for flavin-containing dimethylaniline monooxygenases 3 (FMO3) using HepaRG (AID 2283453). The method in brief:
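Differentiated HepaRG cells in serum-free induction medium, exposed 48 h in duplicate to 8 half-log concentrations up to 100 uM in 0.5% DMSO. FMO3 mRNA by qRT-PCR, normalized to ACTB, GAPDH, POLR2A; bidirectional fit vs DMSO.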

Read-out in assay [2]: Cytochrome P450 (CYP1A1), CYP1A1 (gene 1543)
The assay can be described thus: LTEA_HepaRG_CYP1A1: Life Technologies and Expression Analysis (LTEA) Assay for Cytochrome P450 (CYP1A1) using HepaRG (AID 2283454). The method in brief: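 Differentiated human HepaRG cells, after 48 h plating, exposed in duplicate for 48 h in serum-free induction medium to 8 half-log concentrations up to 100 uM in 0.5% DMSO. CYP1A1 mRNA by qRT-PCR, normalized to ACTB/GAPDH/POLR2A; bidirectional fit versus DMSO.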

Read-out in assay [3]: CFLAR gene, CFLAR (gene 8837)
The assay can be described thus: LTEA_HepaRG_CFLAR: Life Technologies and Expression Analysis (LTEA) Assay for CFLAR gene using HepaRG (AID 2283455). An outline of the steps: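 HepaRG, 48 h exposure, 8-pt conc-response (100 uM top, half-log), 0.5% DMSO vehicle, duplicates. CFLAR expression by qRT-PCR; ACTB/GAPDH/POLR2A normalization; gain or loss fit vs DMSO baseline.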

Read-out in assay [4]: Forkhead box O1 (FOXO1), FOXO1 (gene 2308)
Description: LTEA_HepaRG_FOXO1: Life Technologies and Expression Analysis (LTEA) Assay for Forkhead box O1 (FOXO1) using HepaRG (AID 2283456). An outline of the steps:
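Readout is FOXO1 transcript level by multiplexed qRT-PCR against three housekeeping genes, curve-fitted in both directions relative to 0.5% DMSO vehicle. Human HepaRG cultures received chemicals for 48 h, up to 100 uM in half-log steps.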

Read-out in assay [5]: growth arrest and DNA damage 45 (GADD45A), GADD45A (gene 1647)
Description: LTEA_HepaRG_GADD45A: Life Technologies and Expression Analysis (LTEA) Assay for growth arrest and DNA damage 45 (GADD45A) using HepaRG (AID 2283458). The method in brief:
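Cells plated and cultured 48 h, switched to serum-free induction medium, then dosed for 48 h (100 uM top, half-log dilutions, 0.5% DMSO). RNA was isolated and transcript measured by Fluidigm qRT-PCR.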

Read-out in assay [6]: Forkhead box O3 (FOXO3), FOXO3 (gene 2309)
The assay can be described thus: LTEA_HepaRG_FOXO3: Life Technologies and Expression Analysis (LTEA) Assay for Forkhead box O3 (FOXO3) using HepaRG (AID 2283459). An outline of the steps: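 HepaRG, 48 h post-dose; 8 conc., half-log from 100 uM, 0.5% DMSO, duplicates; serum-free induction medium. Readout: FOXO3 mRNA, TaqMan qRT-PCR, housekeeping-normalized. Bidirectional curve fit vs DMSO baseline.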

Read-out in assay [7]: growth arrest and DNA damage 45 (GADD45B), GADD45B (gene 4616)
Description: LTEA_HepaRG_GADD45B: Life Technologies and Expression Analysis (LTEA) Assay for growth arrest and DNA damage 45 (GADD45B) using HepaRG (AID 2283461). An outline of the steps: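 Differentiated human HepaRG cells in serum-free induction medium exposed 48 h in duplicate to eight concentrations, top 100 uM, half-log steps, 0.5% DMSO. GADD45B mRNA by TaqMan qRT-PCR, normalized to ACTB, GAPDH, POLR2A; bidirectional fit versus DMSO.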

Read-out in assay [8]: ABC Transporter (ABCC3), ABCC3 (gene 8714)
The assay can be described thus: LTEA_HepaRG_ABCC3: Life Technologies and Expression Analysis (LTEA) Assay for ABC Transporter (ABCC3) using HepaRG (AID 2283462). The method in brief: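 Differentiated human HepaRG cells exposed 48 h in serum-free induction medium, 0.5% DMSO vehicle, 8-point half-log series to 100 uM in duplicate. ABCC3 mRNA by qRT-PCR, normalised to ACTB, GAPDH, POLR2A; bidirectional fit vs DMSO.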

Read-out in assay [9]: ABC Transporter (ABCB11), ABCB11 (gene 8647)
Description: LTEA_HepaRG_ABCB11: Life Technologies and Expression Analysis (LTEA) Assay for ABC Transporter (ABCB11) using HepaRG (AID 2283463). The method in brief:
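ABCB11 transcript levels are read by Fluidigm TaqMan qRT-PCR after 48 h chemical treatment of human HepaRG cells. Concentrations span 100 uM downward in half-log steps with 0.5% DMSO; gain or loss is fitted against DMSO controls.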

Read-out in assay [10]: ABC Transporter (ABCC2), ABCC2 (gene 1244)
Description: LTEA_HepaRG_ABCC2: Life Technologies and Expression Analysis (LTEA) Assay for ABC Transporter (ABCC2) using HepaRG (AID 2283464). The method in brief: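 Differentiated HepaRG cells in serum-free induction medium exposed 48 h to eight half-log concentrations up to 100 uM, 0.5% DMSO, in duplicate. ABCC2 mRNA measured by qRT-PCR (TaqMan, Fluidigm), normalized to ACTB, GAPDH and POLR2A. Fitted in both directions against DMSO.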

Read-out in assay [11]: Broad substrate specificity ATP-binding cassette transporter ABCG2 (Homo sapiens) (UniProt Q9UNQ0)
The assay can be described thus: LTEA_HepaRG_ABCG2: Life Technologies and Expression Analysis (LTEA) Assay for ABC Transporter (ABCG2) using HepaRG (AID 2283465). The method in brief: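 Read-out is ABCG2 mRNA induction or loss quantified by qRT-PCR after 48 h chemical treatment of human HepaRG cells, normalized to three housekeeping genes. Concentrations reached 100 uM top in half-log steps; fitting was bidirectional against 0.5% DMSO.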

Read-out in assay [12]: ATP-citrate lyase (ACLY), ACLY (gene 47)
Description: LTEA_HepaRG_ACLY: Life Technologies and Expression Analysis (LTEA) Assay for ATP-citrate lyase (ACLY) using HepaRG (AID 2283466). The method in brief:
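HepaRG, 48 h exposure, 8-pt half-log dilutions (top 100 uM), 0.5% DMSO. Readout: ACLY mRNA, TaqMan qRT-PCR, housekeeping-normalized (ACTB/GAPDH/POLR2A). Bidirectional curve fit vs DMSO.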

Read-out in assay [13]: Alkaline Phosphatase, Placental (ALPP) gene, ALPP (gene 250)
The assay can be described thus: LTEA_HepaRG_ALPP: Life Technologies and Expression Analysis (LTEA) Assay for Alkaline Phosphatase, Placental (ALPP) gene using HepaRG (AID 2283468). An outline of the steps:
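HepaRG cells plated 48 h, then exposed in duplicate for 48 h in serum-free induction medium to 8-point half-log series from 100 uM in 0.5% DMSO. ALPP mRNA by TaqMan qRT-PCR, normalized to ACTB/GAPDH/POLR2A; bidirectional fit versus DMSO.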

Read-out in assay [14]: Bcl-2 (BAD) gene, BAD (gene 572)
Description: LTEA_HepaRG_BAD: Life Technologies and Expression Analysis (LTEA) Assay for Bcl-2 (BAD) gene using HepaRG (AID 2283469). An outline of the steps: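 BAD transcript change, measured by qRT-PCR against three housekeeping genes and fitted in both directions relative to 0.5% DMSO, after 48 h chemical treatment of human HepaRG liver cells at concentrations up to 100 uM.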

Read-out in assay [15]: Bcl-2 (BAX) gene, BAX (gene 581)
The assay can be described thus: LTEA_HepaRG_BAX: Life Technologies and Expression Analysis (LTEA) Assay for Bcl-2 (BAX) gene using HepaRG (AID 2283470). The method in brief:
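HepaRG (human liver), 48 h exposure, duplicate wells. 8-pt curve, half-log from 100 uM, 0.5% DMSO. BAX transcript by TaqMan qRT-PCR; ACTB/GAPDH/POLR2A normalization; gain or loss vs DMSO baseline.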

Read-out in assay [16]: adenosine kinase (ADK) gene, ADK (gene 132)
Description: LTEA_HepaRG_ADK: Life Technologies and Expression Analysis (LTEA) Assay for adenosine kinase (ADK) gene using HepaRG (AID 2283471). An outline of the steps: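 ADK expression quantified by qRT-PCR, normalised to three housekeeping genes, after 48 h exposure of HepaRG cells to eight concentrations (top 100 uM, half-log steps, duplicate, 0.5% DMSO). Up- or down-regulation fitted relative to vehicle.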

Read-out in assay [17]: Alpha-fetoprotein (AFP) gene, AFP (gene 174)
Description: LTEA_HepaRG_AFP: Life Technologies and Expression Analysis (LTEA) Assay for Alpha-fetoprotein (AFP) gene using HepaRG (AID 2283472). An outline of the steps:
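HepaRG, single lot; 48 h post-plating -> serum-free induction medium; cpd 8-pt, 100 uM top, half-log, 0.5% DMSO, duplicate, 48 h. RNA -> qRT-PCR AFP, norm ACTB/GAPDH/POLR2A. Bidirectional fit vs DMSO.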

Read-out in assay [18]: Peroxisomal acyl-coenzyme A oxidase 1 (ACOX1) gene, ACOX1 (gene 51)
The assay can be described thus: LTEA_HepaRG_ACOX1: Life Technologies and Expression Analysis (LTEA) Assay for Peroxisomal acyl-coenzyme A oxidase 1 (ACOX1) gene using HepaRG (AID 2283467). An outline of the steps:
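Measured by qRT-PCR against three housekeeping genes: ACOX1 transcript change in human HepaRG cells after 48 h dosing. Concentrations ran up to 100 uM in half-log steps. Curves were fitted bidirectionally relative to 0.5% DMSO.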

Read-out in assay [19]: ABC Transporter (ABCB1), ABCB1 (gene 5243)
The assay can be described thus: LTEA_HepaRG_ABCB1: Life Technologies and Expression Analysis (LTEA) Assay for ABC Transporter (ABCB1) using HepaRG (AID 2283460). An outline of the steps:
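Expression of ABCB1 was quantified by qRT-PCR against three housekeeping genes after human HepaRG cultures received test chemicals for 48 hours. Concentrations spanned eight half-log steps topping at 100 uM in 0.5% DMSO; gain or loss of signal was fitted relative to vehicle.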

Broad substrate specificity ATP-binding cassette transporter ABCG2 (Homo sapiens), sequence (Q9UNQ0 whole entry, looked up): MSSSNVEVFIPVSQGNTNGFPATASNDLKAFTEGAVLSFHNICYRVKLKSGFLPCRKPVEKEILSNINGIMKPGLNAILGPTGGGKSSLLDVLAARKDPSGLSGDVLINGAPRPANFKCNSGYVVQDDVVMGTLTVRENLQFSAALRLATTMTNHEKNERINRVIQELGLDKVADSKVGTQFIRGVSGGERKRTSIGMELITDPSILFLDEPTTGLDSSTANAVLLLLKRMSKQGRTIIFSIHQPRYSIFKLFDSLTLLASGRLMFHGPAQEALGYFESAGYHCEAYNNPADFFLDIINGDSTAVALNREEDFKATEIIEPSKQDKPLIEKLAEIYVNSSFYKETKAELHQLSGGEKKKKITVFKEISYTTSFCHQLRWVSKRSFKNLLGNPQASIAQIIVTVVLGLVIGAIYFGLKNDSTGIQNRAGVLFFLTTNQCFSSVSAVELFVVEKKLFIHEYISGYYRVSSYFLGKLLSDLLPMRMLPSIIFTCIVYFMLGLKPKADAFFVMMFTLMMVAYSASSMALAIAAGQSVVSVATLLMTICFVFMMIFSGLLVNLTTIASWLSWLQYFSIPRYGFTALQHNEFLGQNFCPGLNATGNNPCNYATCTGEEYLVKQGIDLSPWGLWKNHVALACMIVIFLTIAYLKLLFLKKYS

For `[O-][Cl+]O`, the outcome in assay [1], in [2], in [3], in assay [4], in assay [5] and in assay [6] was inactive. In addition, the compound was called inactive in assay [7], in assay [8], in assay [9], in assay [10], in assay [11] and in [12]. Moreover, the call in assay [13], in assay [14], in assay [15], in assay [16] and in assay [17] was inactive.
On to `O=P(OCCCl)(OCCCl)OCCCl`, for which the outcome in assay [1], in [3], in assay [4], in [5], in assay [6] and in [7] was inactive. Also, the compound was classed as inactive in assay [8], in assay [9], in assay [10], in assay [11], in assay [12] and in [18]. Besides, the compound was called inactive in assay [13], in assay [14] and in assay [17]. For the same compound, the AC50 was 76 µM (active) in assay [2] and 9.92 µM (active) in assay [15].
Regarding `c1ccc2c(c1)-c1cccc3cccc-2c13`, the compound was called inactive in assay [1], in [3], in assay [4], in assay [5], in [6] and in assay [19]. For the same compound, the result in assay [7], in assay [8], in [9], in assay [10], in assay [11] and in assay [12] was inactive. In addition, the call in assay [13], in [14] and in [17] was inactive. The AC50 in assay [2] was 33.3 µM (active).
`Nc1ccc(Cc2ccc(N)cc2)cc1`: the call in assay [1], in [3], in assay [4], in assay [5], in [6] and in [7] was inactive. Also, the outcome in assay [8], in assay [9], in assay [10], in assay [11], in [12] and in assay [18] was inactive. Moreover, the outcome in [13], in assay [14], in [15], in assay [16] and in assay [17] was inactive. The AC50 in [2] was 32.3 µM (active).
On to `ClC1=C(Cl)C2(Cl)C3C(Cl)C=CC3C1(Cl)C2(Cl)Cl` (stereo not given), for which the compound was classed as inactive in [1], in assay [3], in [4], in [5], in assay [6] and in assay [7]. Further, the compound was called inactive in [8], in [12], in [18], in [13], in assay [14] and in assay [15]. Moreover, the concentration at half-maximal activity (AC50) in [2] is 18.3 µM (active); in assay [19] it was 1.45 µM (active); in assay [9] it was 41.6 µM (active); in [10], 11.4 µM (active); in assay [11], 8.6 µM (active); in assay [17] it was 22.7 µM (active).
In the case of `C1=Cc2cccc3cccc1c23`, the result in [1], in assay [3], in assay [4], in [5], in [6] and in [19] was inactive. Further, the result in assay [7], in [8], in [10], in [11], in assay [12] and in [13] was inactive. The compound was classed as inactive in assay [14], in assay [15], in assay [16] and in [17]. In addition, in assay [2], the AC50 is 20.9 µM (active).
On to `CCCCCCCCCCCCCN1CC(C)OC(C)C1` (stereo not given), for which the compound was called inactive in [1], in assay [3], in assay [4], in assay [5], in assay [6] and in assay [19]. Further, the compound was called inactive in assay [7], in assay [8], in assay [9], in assay [10], in assay [11] and in [12]. For the same compound, the result in [18], in assay [13], in [14] and in assay [17] was inactive. Moreover, in assay [2], the AC50 is 50 µM (active).
